The assay has as its system primary human hepatic stellate cells (donor 1). Kind of assay: scaled lipid accumulation score (0 = DMSO-like, 1 = nortriptyline-like); higher = stronger HSC inactivation (lipid re-accumulation), active = hit call of the paper. The following applies: 48 h.
[1] abbreviates: library stock concentration: 10 mM.
Where [2] appears, read: library stock concentration: 1 mM.
Where [3] appears, read: library stock concentration: 100 uM.
The mark [4] stands for this setting: library stock concentration: 5.9 mM.
Setting [5] is: library stock concentration: 3.33 mM.
Setting [6] is: library stock concentration: 80 uM.
[7] abbreviates: library stock concentration: 400 uM.
Where [8] appears, read: library stock concentration: 2 mM.

“And” between values parts separate entries of the source, which are not always exact repeats. Equal entries are not always repeated. Structures can show the parent of a compound that is named as a salt. Out of some 5,800 compounds screened, about 620 (11%) showed activity. Only a selection was taken, and actives are over-represented in it overall. Values without a mark were called inactive.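 How the source made its calls: active = score above a cut-off or among the top three wells of a plate; in these data no inactive exceeds 0.85.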

With `CC(=O)N[C@H]1[C@@H](O[C@@H]2O[C@H](CC(O)[C@H]3O[C@@H](n4ccc(=O)[nH]c4=O)[C@H](O)[C@@H]3O)[C@H](O)[C@H](O)[C@H]2NC(=O)/C=C/CC(C)C)O[C@H](CO)[C@@H](N)[C@@H]1O` (stereo not given in full) [Tunicamycin], the “scaled lipid accumulation score” value (library stock concentration: 7 mM) was 0.058.
Turning to `CN1CC[C@@]2(C)c3cc(OC(=O)Nc4ccccc4)ccc3N(C)[C@@H]12` [Phenserine], under setting [1], the “scaled lipid accumulation score” value was 0.339.
As to `NCCc1ccccn1`, the “scaled lipid accumulation score” value under setting [1] was at most 0.
For the compound `CCCCCCC(=O)CCCCCC/C=C/C[C@@H](O)[C@H](O)[C@@](N)(CO)C(=O)O` [Myriocin], the “scaled lipid accumulation score” value under setting [2] is 0.023.
As for `O[C@H]1[C@H]2[C@H](O)CCCN2C[C@H]1O` [swainsonine], the “scaled lipid accumulation score” value (library stock concentration: 28.9 mM) is 0.01.
Regarding `Cl.Clc1ccc(N2CCN(Cc3c[nH]c4ncccc34)CC2)cc1` [L-745,870 hydrochloride], the “scaled lipid accumulation score” value under setting [1] is 0.902 (active).
Still for that read-out and setting: under `Clc1ccc(N2CCN(Cc3c[nH]c4ncccc34)CC2)cc1` [L-745,870 trihydrochloride] stands 0.37.
On to `CC1=CC(=O)C2=C(C)C[C@H](O)[C@@H]3[C@H](OC(=O)[C@H]3C)[C@H]12` [Austricine hydrate], for which the “scaled lipid accumulation score” value is at most 0.
Regarding `CCCCC[C@@H](/C=C/C=C\CCCCCCCC(=O)O)OO`, under setting [3], the “scaled lipid accumulation score” value is at most -0.021.
Take `CO[C@@H]1C=C2CCN(C)[C@@H]2C2c3cc4c(cc3C(=O)OC21)OCO4` (stereo not given in full) [Ungerine nitrate]: the “scaled lipid accumulation score” value is at most 0.
With `CCCCCCC(=O)O[C@H]1CC[C@H]2[C@@H]3CC(=O)C4=CC(=O)CC[C@]4(C)[C@H]3CC[C@]12C` [6-keto Testosterone Enanthate], under setting [2], the “scaled lipid accumulation score” value is 0.048.
In the case of `O=C1Nc2ccc(Cl)cc2C(c2ccccc2Cl)=NC1O` (stereo not given) [Lorazepam], the “scaled lipid accumulation score” value under setting [1] is at most 0.
On to `Cl.Oc1ccc2c3c1O[C@H]1c4[nH]c5ccccc5c4C[C@@]4(O)C(C2)N(CC2CC2)CCC314` (stereo not given in full) [Naltrindole hydrochloride], for which, under setting [1], the “scaled lipid accumulation score” value was 1.1 (active).
In the case of `Oc1ccc2c3c1O[C@H]1c4[nH]c5ccccc5c4C[C@@]4(O)[C@@H](C2)N(CC2CC2)CC[C@]314` [Naltrindole HCl], under “library stock concentration: 4.8 mM”, the “scaled lipid accumulation score” value is 0.264.
With `Oc1ccc2c3c1O[C@H]1c4[nH]c5c(c4C[C@@]4(O)[C@@H](C2)N(CC2CC2)CC[C@]314)C[C@@]1(O)[C@H]2Cc3ccc(O)c4c3[C@@]1(CCN2CC1CC1)[C@H]5O4` [nor-Binaltorphimine dihydrochloride], the “scaled lipid accumulation score” value under setting [1] is ≤ -0.055 and ≤ 0.
In the case of `C=C(C)CN1CC[C@@]23c4c5ccc(O)c4O[C@H]2c2[nH]c4ccccc4c2C[C@]3(O)C1C5` [SDM25N hydrochloride], the “scaled lipid accumulation score” value under setting [1] was 0.625.
For `O=C1CC[C@@]2(O)[C@H]3Cc4ccc(O)c5c4[C@@]2(CCN3CC2CC2)[C@H]1O5` [Naltrexone hydrochloride], the “scaled lipid accumulation score” value was 0.019 under setting [4]; ≤ -0.045 and ≤ -0.027 under setting [1].
`O=C1/C(=C/c2ccccc2)C[C@@]2(O)[C@H]3Cc4ccc(O)c5c4[C@@]2(CCN3CC2CC2)[C@H]1O5` [BNTX maleate salt hydrate]: the “scaled lipid accumulation score” value under setting [1] is at most -0.006.
Still for that read-out and setting: under `O=C(O)/C=C\C(=O)O.O=C1/C(=C/c2ccccc2)C[C@@]2(O)C3Cc4ccc(O)c5c4[C@@]2(CCN3CC2CC2)[C@H]1O5` [BNTX maleate] stands 0.851 (active).
With `Oc1ccc2c3c1O[C@H]1c4[nH]c5ccccc5c4C[C@@]4(O)[C@@H](C2)N(CC2CC2)CC[C@]314` [Naltrindole], under setting [1], the “scaled lipid accumulation score” value is 0.713.
Consider `O=C1CC[C@@]2(O)[C@H]3Cc4ccc(O)c5c4[C@@]2(CCN3CC2CC2)[C@H]1O5` [Naltrexone hydrochloride dihydrate], for which the “scaled lipid accumulation score” value is at most 0.
Consider `Cl.Oc1ccc2c3c1O[C@H]1c4[nH]c5ccccc5c4C[C@@]4(O)C(C2)N(CC2CC2)CC[C@]314` [Naltrindole hydrochloride], for which, under setting [1], the “scaled lipid accumulation score” value is 1.33 (active).
Turning to `O=C1CC[C@@]2(O)[C@H]3Cc4ccc(O)c5c4[C@@]2(CCN3CC2CC2)[C@H]1O5` [Naltrexone HCl], the “scaled lipid accumulation score” value was at most 0 under setting [5], at most -0.006 under setting [4] and 0.025 under setting [1].
`CCCCCCC(C)(C)c1ccc([C@@H]2C[C@H](O)CC[C@H]2CCCO)c(O)c1`: the “scaled lipid accumulation score” value under setting [2] was 0.004.
As for `CN/C(=N\S(=O)(=O)c1ccc(Cl)cc1)N1C[C@H](c2ccccc2)C(c2ccc(Cl)cc2)=N1`, the “scaled lipid accumulation score” value under setting [2] is at most 0.
Turning to `COC[C@H]1OC(=O)c2coc3c2[C@@]1(C)C1=C(C3=O)[C@@H]2CCC(=O)[C@@]2(C)C[C@H]1OC(C)=O` [Wortmannin], the “scaled lipid accumulation score” value under setting [5] is at most 0 and the “scaled lipid accumulation score” value under setting [1] is at most 0.
Regarding `CCOC(=O)c1ncn2c1CN(C)C(=O)c1cc(N=[N+]=[N-])ccc1-2`, the “scaled lipid accumulation score” value under setting [1] is at most -0.001.
Still for that read-out and setting: the value for `CC1=CCCC2C1(C)CCC(C)C2(C)CC/C(C)=C/Cn1c[n+](C)c2c(N)ncnc21` (stereo not given) [Agelasine (stereochemistry of diterpene unknown)] was 0.317.
As to `COc1ccc(N(C(=O)Oc2c(C)cccc2C)c2ccnc(Nc3ccc(N4CCN(C)CC4)cc3)n2)c(OC)c1`, the “scaled lipid accumulation score” value reads like this: under setting [6], 0.038; under setting [7], 0.193; under setting [8], at most 0; under setting [5], 0.656; under setting [1], 0.815 and 0.679.
Take `COc1ccc(-n2nc(C(F)(F)F)cc2-c2ccc(Cl)cc2)cc1`: under setting [1], the “scaled lipid accumulation score” value was 0.006.
As to `COc1ccc(/C=C/C(=O)CC(=O)/C=C/c2ccc(OC)c(OC)c2)cc1OC` [Dimethoxycurcumin], the “scaled lipid accumulation score” value under setting [2] was at most 0.
In the case of `CCCCC/C=C\C/C=C\C/C=C\C/C=C\CCCC(=O)NC[C@@H](C)O` [R-2 Methanandamide], under setting [2], the “scaled lipid accumulation score” value was at most 0.
As to `COC[C@@H]([C@H](O)[C@H](O)C(=O)NCC[C@H](C)c1nc(/C=C/C[C@@H]2O[C@]3(C[C@@H](O)[C@@H]2C)O[C@H]([C@H](C[C@H](O)[C@H](C)[C@H](O)[C@H](C)/C=C(C)/C(C)=C/C=C/C(C)=C\C#N)OC)[C@H](OP(=O)(O)O)C3(C)C)co1)N(C)C` [Calyculin A], under “library stock concentration: 500 uM”, the “scaled lipid accumulation score” value was 0.228.
`C=C1[C@@H](C)[C@H]2[C@H](Cc3ccccc3)NC(=O)[C@]23OC(=O)/C=C/[C@H](O)CCC[C@@H](C)C/C=C/[C@H]3[C@@H]1O` [Cytochalasin B]: the “scaled lipid accumulation score” value (library stock concentration: 10.4 mM) was 0.806.
In the case of `C=C1[C@@H](C)[C@H]2[C@H](Cc3ccccc3)NC(=O)C23[C@H](OC(C)=O)/C=C/[C@](C)(O)C(=O)[C@@H](C)C/C=C/[C@H]3[C@@H]1O` (stereo not given in full) [Cytochalasin D], under “library stock concentration: 9.9 mM”, the “scaled lipid accumulation score” value is 0.918 (active).
As for `CC[C@@H](C)C(=O)O[C@H]1[C@H](O)[C@H]2[C@@H](CN3C[C@@H](C)CC[C@H]3[C@@]2(C)O)[C@@H]2C[C@]34O[C@]5(O)[C@@H](OC(=O)[C@](C)(O)[C@@H](C)O)CC[C@@]3(C)[C@@H]5[C@@H](OC(C)=O)[C@@H](OC(C)=O)[C@H]4[C@@]21O` (stereo in doubt) [Protoveratrine b], the “scaled lipid accumulation score” value under setting [1] is at most 0.
Regarding `COc1ccc2c(c1OC)CN1CCc3cc4c(cc3C1C2)OCO4` (stereo not given) [(d,l)-Tetrahydroberberine], the “scaled lipid accumulation score” value is at most 0.
On to `COc1ccc2c(c[n+](C)c3c4cc5c(cc4ccc23)OCO5)c1OC.Cl` [Chelerythrine chloride], for which, under setting [8], the “scaled lipid accumulation score” value is 1.1 (active).
For `COc1ccc2c(c[n+](C)c3c4cc5c(cc4ccc23)OCO5)c1OC` [Chelerythrine Chloride], the “scaled lipid accumulation score” value under setting [5] is 0.656.
For `COc1ccc2c(c[n+](C)c3c4cc5c(cc4ccc23)OCO5)c1OC` [Chelerythrine chloride], the “scaled lipid accumulation score” value by setting is: under setting [6], at most -0.016; under setting [7], at most -0.016; under setting [1], 0.308 and 0.167.
In the case of `CCCCC/C=C\C/C=C\C/C=C\C/C=C\CCC(C)C(=O)NCCF` (stereo not given), the “scaled lipid accumulation score” value under setting [2] is 0.05.
Regarding `C/C=C1/C[N+]2(C)CCC34C(=C(C=O)[C@H]1C[C@@H]32)Nc1ccccc14` (stereo not given in full) [Fluorocurarine chloride], the “scaled lipid accumulation score” value was at most 0.
For the compound `CC(C)C1CNC(C(=O)O)C1CC(=O)O` (stereo not given) [Dihydrokainic acid], the “scaled lipid accumulation score” value under setting [1] is 0.08.
In the case of `CCCCC/C=C\C[C@@H](/C=C/C=C\C/C=C\CCCC(=O)O)OO`, the “scaled lipid accumulation score” value under setting [3] was at most -0.021.
`Cc1cc(C)cc(C(=O)OC2C[C@H]3CC[C@@H](C2)N3C)c1` (stereo not given in full) [Tropanyl-3,5-dimethylbenzoate]: the “scaled lipid accumulation score” value under setting [1] was 0.57.
Still for that read-out and setting: under `CN1[C@@H]2CC[C@H]1C[C@@H](OC(=O)c1cc(Cl)cc(Cl)c1)C2` [3-Tropanyl-3,5-dichlorobenzoate] stands 0.646; under `CN1C2CCC1CC(OC(=O)c1cc(Cl)cc(Cl)c1)C2` (stereo not given), 1.04 (active).
For the compound `C=C(C)[C@H]1O[C@H]2CC[C@@]3(C)[C@@](O)(CC[C@H]4[C@@H]5OC(C)(C)[C@H]6C[C@@H]7C(=C)Cc8c(Cl)cc9[nH]c(c5c9c8[C@@]76O)[C@@]43C)[C@@]23O[C@H]3[C@H]1O` [Penitrem A], the “scaled lipid accumulation score” value (library stock concentration: 7.9 mM) is at most -0.021.
Turning to `O=c1[nH]c2ccccc2n1C1CCN(CCCC(c2ccc(F)cc2)c2ccc(F)cc2)CC1` [Pimozide] [listing 1 of 3 here], under setting [1], the “scaled lipid accumulation score” value was 1.21 (active).
On to `O=c1[nH]c2ccccc2n1C1CCN(Cc2ccc(-c3[nH]c4cc5ncnc5cc4nc3-c3ccccc3)cc2)CC1` [Sigma A6730], for which the “scaled lipid accumulation score” value was at most 0 under setting [6], at most 0 under setting [7], 0.055 under setting [8] and 0.683 under setting [1].
For `O=c1[nH]c2ccccc2n1C1CCN(CCCC(c2ccc(F)cc2)c2ccc(F)cc2)CC1` [Pimozide] [listing 2 of 3 here], the “scaled lipid accumulation score” value was 0.242. Besides, the “scaled lipid accumulation score” value under setting [1] is 0.021.
`O=c1[nH]c2ccccc2n1C1CCN(CCCC(c2ccc(F)cc2)c2ccc(F)cc2)CC1` [Pimozide] [listing 3 of 3 here]: under setting [1], the “scaled lipid accumulation score” value is 1.15 (active).
Consider `O=c1[nH]c2ccccc2n1CCCN1CCC(n2c(=O)[nH]c3cc(Cl)ccc32)CC1` [Domperidone], for which the “scaled lipid accumulation score” value was 0.362. Further, the “scaled lipid accumulation score” value under setting [5] is 0.062. Further, the “scaled lipid accumulation score” value (library stock concentration: 4.7 mM) was 0.135 and 0.071.
For `O=C(CCCN1CCC(n2c(=O)[nH]c3ccccc32)CC1)c1ccc(F)cc1` [Benperidol], the “scaled lipid accumulation score” value is 0.202.

The record behind these values is the supplement of paper PMC9135407.
